Assay [1] is described as follows: qHTS assay to identify small molecule agonists of the sonic hedgehog signaling (Shh) pathway (AID 1259368). Also: series mostly up to about 92 µM; nearly all actives have a fitted effect of over 15% in size. In outline:
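NIH/3T3-derived 3T3Gli1-Luc cells carrying a stably integrated Gli1 response element–firefly luciferase reporter were plated, left 4 hr at 37 C, then given compounds in DMSO for 24 hr. Luminescence was read 30 min after adding luciferase reagent.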

A short description of assay [2]: qHTS assay to identify small molecule antagonists of the sonic hedgehog signaling (Shh) pathway (AID 1259369). Also: nearly all actives have a fitted effect of over 45% in size. Also: potency is read from the fitted curve at half-maximal effect. The method, boiled down:
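NIH/3T3-derived 3T3Gli1-Luc cells with stably integrated Gli1-Luc reporter were preincubated 4hr at 37 C, then given compounds in DMSO plus Shh conditioned medium and incubated 24hr. Firefly luciferase luminescence read after 30min reagent at room temperature.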
For orientation: Quantitative high-throughput screening tests each substance at several concentrations.

The target of assay [3] is Estrogen receptor beta (Homo sapiens) (UniProt Q92731). In words: qHTS assay to identify small molecule agonists of the estrogen receptor beta (ER-beta) signaling pathway (AID 1259377; active = well fitted activation curve with a large enough effect in the signal ratio in the repeat runs, not every such curve was filed as active; the % refers to the signal ratio). The method, boiled down:
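HEK293T ER-beta-UAS-bla; 2% charcoal-stripped FBS; cells pre-incubated 6 hr, compound 16 hr, 37C/5% CO2; LiveBLAzer B/G FRET substrate 2 h RT; fluorescence intensity read.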

The nature of assay [4]: qHTS assay to identify small molecule agonists of the androgen receptor (AR) signaling pathway in the presence of an antagonist - cell viability counter screen (AID 1259379; active = well fitted curve in the direction sought with a large enough effect in the repeat runs; an effect the other way counts as inactive or inconclusive; also: nearly all actives have a fitted effect of over 25% in size; also: potency is read from the fitted curve at half-maximal effect). The method, boiled down:
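MDA-kb2 human breast carcinoma cells (stable MMTV-luciferase, AR/GR responsive) were seeded 3,000 cells/well, pre-incubated 5 hr at 37C without CO2, then given 3.0uM nilutamide and compounds at 15 concentrations for 16 hr. Viability was read by CellTiter-Fluor fluorescence.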

Assay [5] in a line: qHTS assay to identify small molecule agonists of the estrogen receptor beta (ER-beta) signaling pathway - cell viability counter screen (AID 1259380; active = well fitted curve in the direction sought with a large enough effect in the repeat runs; an effect the other way counts as inactive or inconclusive; also: nearly all actives have a fitted effect of over 30% in size; also: potency is read from the fitted curve at half-maximal effect). The method, boiled down:
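ER-beta-UAS-bla HEK293T cells in medium with 2% charcoal-stripped FBS were preincubated 6 hr at 37C, dosed with compound in DMSO for 16 hr, then after the bla read, CellTiter-Glo was added for 30 min at room temperature; luminescence recorded.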

The nature of assay [6]: qHTS assay to identify small molecule antagonists of the estrogen receptor beta (ER-beta) signaling pathway - cell viability counter screen (AID 1259382; active = well fitted curve in the direction sought with a large enough effect in the repeat runs; an effect the other way counts as inactive or inconclusive; also: nearly all actives have a fitted effect of over 55% in size; also: potency is read from the fitted curve at half-maximal effect). In outline: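 ER-beta-UAS-bla HEK293T cells (2,000/well, 2% charcoal-stripped FBS) were pre-incubated 6 hr at 37C, then given compound plus 1nM final 17-beta-estradiol for 16 hr. Viability was read in the same wells by CellTiter-Glo luminescence after 30 min at room temperature.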

Assay [7] deals with Estrogen receptor (Homo sapiens) (UniProt P03372). In words: qHTS assay to identify small molecule agonists of the estrogen receptor alpha (ER-alpha) signaling pathway in the presence of an antagonist (AID 1259383). Also: top concentration of the series differs between compounds; nearly all actives have a fitted effect of over 15% in size. The method, boiled down: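 VM7Luc4E2 cells (endogenous full-length ER-alpha, 4×ERE-luciferase) were precultured 5 days in phenol red-free medium with 10% charcoal-stripped FBS, given 10.0nM ICI-182,780 (final), then treated with compounds at 15 concentrations for 22hr at 37C; luminescence read with ONE-Glo.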
Chain of Estrogen receptor (Homo sapiens) (P03372 whole entry, looked up): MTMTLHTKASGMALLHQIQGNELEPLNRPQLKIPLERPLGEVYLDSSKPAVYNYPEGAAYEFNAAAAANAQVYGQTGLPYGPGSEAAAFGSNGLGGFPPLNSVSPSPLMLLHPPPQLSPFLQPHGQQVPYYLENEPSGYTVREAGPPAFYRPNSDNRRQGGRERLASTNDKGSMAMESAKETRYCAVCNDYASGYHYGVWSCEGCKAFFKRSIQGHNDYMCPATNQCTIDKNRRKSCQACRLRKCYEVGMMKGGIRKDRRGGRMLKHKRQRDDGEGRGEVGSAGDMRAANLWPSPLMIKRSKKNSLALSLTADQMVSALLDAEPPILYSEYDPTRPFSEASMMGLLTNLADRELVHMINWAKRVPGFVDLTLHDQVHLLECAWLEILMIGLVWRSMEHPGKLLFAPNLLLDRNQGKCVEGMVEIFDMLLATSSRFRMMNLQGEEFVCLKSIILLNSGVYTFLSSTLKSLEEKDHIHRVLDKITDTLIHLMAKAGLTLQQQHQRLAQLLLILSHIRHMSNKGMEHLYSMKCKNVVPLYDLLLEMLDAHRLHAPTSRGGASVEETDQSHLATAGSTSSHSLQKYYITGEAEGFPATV

Assay [8] can be described thus: qHTS assay to identify small molecule agonists or antagonists of the thyroid stimulating hormone receptor (TSHR) signaling pathway - wild type cell line counter screen (AID 1259384). The method, boiled down: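 Counter screen in untransfected Hek293: compounds (15-point titration, triplicate) plus phosphodiesterase inhibitor Ro20-1724 added after 18 h plating; 30 min RT. Intracellular cAMP via competitive d2/cryptate immunoassay, 1 h incubation.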

Assay [9] deals with Thyrotropin receptor (Homo sapiens) (UniProt P16473). In words: qHTS assay to identify small molecule antagonists of the thyroid stimulating hormone receptor (TSHR) signaling pathway (AID 1259385). Also: nearly all actives have a fitted effect of over 20% in size. In outline: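 Antagonist mode: compound-treated TSHR-expressing HEK293 cells were stimulated with 1.5 ng/mL TSH (final) in presence of Ro20-1724 for 30 min at RT. HTRF cAMP detection after 1 h; each compound tested at 15 concentrations, triplicate.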
Chain of Thyrotropin receptor (Homo sapiens) (P16473 whole entry, looked up): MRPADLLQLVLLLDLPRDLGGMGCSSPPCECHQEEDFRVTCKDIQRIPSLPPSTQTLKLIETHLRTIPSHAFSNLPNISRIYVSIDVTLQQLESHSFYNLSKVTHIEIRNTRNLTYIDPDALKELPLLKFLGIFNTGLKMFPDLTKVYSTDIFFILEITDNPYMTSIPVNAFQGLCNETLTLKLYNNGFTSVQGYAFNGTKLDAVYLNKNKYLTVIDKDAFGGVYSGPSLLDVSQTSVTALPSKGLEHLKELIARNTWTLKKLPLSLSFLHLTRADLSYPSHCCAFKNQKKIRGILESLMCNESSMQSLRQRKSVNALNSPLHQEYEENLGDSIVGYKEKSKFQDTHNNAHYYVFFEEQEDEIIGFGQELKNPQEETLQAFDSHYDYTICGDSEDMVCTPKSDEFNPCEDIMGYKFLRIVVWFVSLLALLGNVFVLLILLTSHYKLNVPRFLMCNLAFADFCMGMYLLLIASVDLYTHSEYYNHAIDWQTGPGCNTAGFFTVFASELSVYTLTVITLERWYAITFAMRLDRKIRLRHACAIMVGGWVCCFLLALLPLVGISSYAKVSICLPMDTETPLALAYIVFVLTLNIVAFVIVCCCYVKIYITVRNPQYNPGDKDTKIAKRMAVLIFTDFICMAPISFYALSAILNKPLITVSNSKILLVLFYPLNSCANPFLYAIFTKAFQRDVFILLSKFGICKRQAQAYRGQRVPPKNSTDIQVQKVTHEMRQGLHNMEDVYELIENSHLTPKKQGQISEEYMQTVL

Assay [10] in a line: qHTS assay to identify small molecule agonists of the estrogen receptor alpha (ER-alpha) signaling pathway in the presence of an antagonist - cell viability counter screen (AID 1259386; active = well fitted curve in the direction sought with a large enough effect in the repeat runs; an effect the other way counts as inactive or inconclusive;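 also: cells exposed to compounds for 22 h at 37 °C before the viability read; nearly all actives have a fitted effect of over 30% in size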; also: potency is read from the fitted curve at half-maximal effect). The method, boiled down: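 VM7Luc4E2 cells (endogenous full-length ER-alpha, 4×ERE-luciferase) were held 5 days in phenol red-free medium with 10% charcoal-stripped FBS, plated, then given 10.0nM ICI-182,780 and compounds at 15 concentrations for 22hr at 37C; viability read by CellTiter-Fluor fluorescence.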

Assay [11] concerns the target Progesterone receptor (Homo sapiens) (UniProt P06401). As to the kind of experiment: qHTS assay to identify small molecule agonists of the progesterone receptor (PR) signaling pathway (AID 1346784). Also: nearly all actives have a fitted effect of over 30% in size. The method, boiled down:
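Beta-lactamase reporter read-out: after 16 hr compound treatment at 37C and a further 2 hr at room temperature with LiveBLAzer B/G FRET substrate, fluorescence was measured in PR-UAS-bla HEK 293T cells grown in 2% charcoal-stripped serum.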

The target is the same in assay [12]. As to the kind of experiment: qHTS assay to identify small molecule antagonists of the progesterone receptor (PR) signaling pathway (AID 1346795; active = well fitted inhibition curve with a large enough effect in the signal ratio in the repeat runs, not every such curve was filed as active; the % refers to the signal ratio). The method, boiled down: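 Read-out is fluorescence from the LiveBLAzer B/G FRET substrate, cleaved by a UAS-controlled beta-lactamase in PR-UAS-bla HEK293T cells after 16 hr exposure to compound plus 1 nM promegestone (final), followed by 2 hr at room temperature.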

The nature of assay [13]: qHTS assay to identify small molecule antagonists of the progesterone receptor (PR) signaling pathway - cell viability counter screen (AID 1346798; active = well fitted curve in the direction sought with a large enough effect in the repeat runs; an effect the other way counts as inactive or inconclusive;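 also: HEK293T PR-UAS-bla cells stimulated with the agonist R5020; series mostly up to about 92 µM; nearly all actives have a fitted effect of over 50% in size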). In outline:
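HEK293T PR-UAS-bla, 2% charcoal-stripped FBS; 4 hr pre-plate; cpd + R5020, 16 h 37C; LiveBLAzer read first; then CellTiter-Glo 30 min RT, luminescence.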

A short description of assay [14]: qHTS assay to identify small molecule antagonists of the TGF-beta/Smad signaling pathway - cell viability counter screen (AID 1346824; active = well fitted curve in the direction sought with a large enough effect in the repeat runs; an effect the other way counts as inactive or inconclusive; also: nearly all actives have a fitted effect of over 50% in size). In outline:
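Cytotoxicity counter-screen run in the same wells as the beta-lactamase Smad reporter read: CellTiter-Glo luminescence after 30 min at room temperature. HEK 293T SBE-bla cells had 5 hr compound exposure at 37 C with TGF-beta1 (0.25 ng/mL stock).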

The nature of assay [15]: qHTS assay to identify small molecule agonists of the TGF-beta/Smad signaling pathway - cell viability counter screen (AID 1346829; active = well fitted curve in the direction sought with a large enough effect in the repeat runs; an effect the other way counts as inactive or inconclusive; also: top concentration of the series differs between compounds; nearly all actives have a fitted effect of over 45% in size). In outline: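 Here the cytotoxicity of library compounds is measured in SBE-bla HEK 293T cells treated for 5 hr, using CellTiter-Glo added to wells already read for the beta-lactamase reporter.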
Assay [16] can be described thus: qHTS assay to identify small molecule agonists of the TGF-beta/Smad signaling pathway (AID 1346859; active = well fitted activation curve with a large enough effect in the signal ratio in the repeat runs, not every such curve was filed as active; the % refers to the signal ratio; also: series mostly up to about 77 µM). In outline: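 SBE-bla HEK 293T, 4,000 cells/well, plated o/n; cpd in DMSO, 5 hr, 37 C/5% CO2; B/G FRET substrate 2 hr RT; ex 405, em 460/530 nm.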
Assay [17] has as its target Thyrotropin-releasing hormone receptor (Homo sapiens) (UniProt P34981). In words: qHTS assay to identify small molecule antagonists of the thyrotropin-releasing hormone receptor (TRHR) signaling pathway (AID 1346877; active = well fitted inhibition curve with a large enough effect in the repeat runs, not every such curve was filed as active; also: series mostly up to about 51 µM). The method, boiled down:
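TRHR-expressing HEK293 cells were seeded, cultured 18 h at 37 °C, then loaded with calcium dye for 2 h. Compounds were pre-incubated 5 min at room temperature before 1 nM TRH (final) was added, and kinetic fluorescence was recorded for 3 min.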

For assay [18], the target named is Androgen receptor (Homo sapiens) (UniProt P10275). In words: qHTS assay to identify small molecule agonists of the androgen receptor (AR) signaling pathway in the presence of an antagonist (AID 1259381). Also: nearly all actives have a fitted effect of over 15% in size. In outline: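 MDA-kb2 human breast carcinoma cells carrying an MMTV-luciferase reporter (AR- and GR-responsive) were treated with compounds at 15 concentrations plus 3.0uM final nilutamide for 16hr at 37C without CO2; luminescence was read after ONE-Glo addition.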
Chain of Androgen receptor (Homo sapiens) (P10275 whole entry, looked up): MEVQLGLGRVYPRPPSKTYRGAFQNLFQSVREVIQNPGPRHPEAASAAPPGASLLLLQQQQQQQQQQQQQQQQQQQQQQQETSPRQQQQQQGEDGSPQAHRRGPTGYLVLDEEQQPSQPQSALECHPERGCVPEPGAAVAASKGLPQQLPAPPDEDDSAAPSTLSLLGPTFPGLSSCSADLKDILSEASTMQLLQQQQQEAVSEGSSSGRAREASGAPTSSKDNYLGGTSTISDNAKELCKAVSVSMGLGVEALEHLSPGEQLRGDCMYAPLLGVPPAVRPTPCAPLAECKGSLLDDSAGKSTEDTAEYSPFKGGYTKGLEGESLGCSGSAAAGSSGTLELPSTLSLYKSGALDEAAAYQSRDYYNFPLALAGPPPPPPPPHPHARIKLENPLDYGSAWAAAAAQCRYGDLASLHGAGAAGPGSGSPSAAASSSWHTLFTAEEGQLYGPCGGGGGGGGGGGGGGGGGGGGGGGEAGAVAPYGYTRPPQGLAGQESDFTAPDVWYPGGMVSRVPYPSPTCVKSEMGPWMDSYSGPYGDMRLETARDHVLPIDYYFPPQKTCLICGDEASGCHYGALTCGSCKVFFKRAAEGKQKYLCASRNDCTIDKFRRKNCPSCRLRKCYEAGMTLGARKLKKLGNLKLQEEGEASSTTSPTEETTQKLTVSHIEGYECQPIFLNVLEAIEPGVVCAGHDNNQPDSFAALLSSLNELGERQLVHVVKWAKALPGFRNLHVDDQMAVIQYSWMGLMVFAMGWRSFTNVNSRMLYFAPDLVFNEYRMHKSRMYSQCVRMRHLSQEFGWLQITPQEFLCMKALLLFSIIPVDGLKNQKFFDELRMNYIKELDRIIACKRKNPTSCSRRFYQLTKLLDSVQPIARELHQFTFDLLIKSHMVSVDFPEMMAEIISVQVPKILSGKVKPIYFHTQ

Where “and” joins values, the source holds several entries; their conditions need not be identical. Equal entries are not always repeated. Results filed as inconclusive are left out. Some compounds were tested as several samples or in several runs, with calls that do not always agree. Calls of active or inactive are those of the source. Unless noted, calls follow the shape of the full dose curve.

Chain of Progesterone receptor (Homo sapiens) (P06401 whole entry, looked up): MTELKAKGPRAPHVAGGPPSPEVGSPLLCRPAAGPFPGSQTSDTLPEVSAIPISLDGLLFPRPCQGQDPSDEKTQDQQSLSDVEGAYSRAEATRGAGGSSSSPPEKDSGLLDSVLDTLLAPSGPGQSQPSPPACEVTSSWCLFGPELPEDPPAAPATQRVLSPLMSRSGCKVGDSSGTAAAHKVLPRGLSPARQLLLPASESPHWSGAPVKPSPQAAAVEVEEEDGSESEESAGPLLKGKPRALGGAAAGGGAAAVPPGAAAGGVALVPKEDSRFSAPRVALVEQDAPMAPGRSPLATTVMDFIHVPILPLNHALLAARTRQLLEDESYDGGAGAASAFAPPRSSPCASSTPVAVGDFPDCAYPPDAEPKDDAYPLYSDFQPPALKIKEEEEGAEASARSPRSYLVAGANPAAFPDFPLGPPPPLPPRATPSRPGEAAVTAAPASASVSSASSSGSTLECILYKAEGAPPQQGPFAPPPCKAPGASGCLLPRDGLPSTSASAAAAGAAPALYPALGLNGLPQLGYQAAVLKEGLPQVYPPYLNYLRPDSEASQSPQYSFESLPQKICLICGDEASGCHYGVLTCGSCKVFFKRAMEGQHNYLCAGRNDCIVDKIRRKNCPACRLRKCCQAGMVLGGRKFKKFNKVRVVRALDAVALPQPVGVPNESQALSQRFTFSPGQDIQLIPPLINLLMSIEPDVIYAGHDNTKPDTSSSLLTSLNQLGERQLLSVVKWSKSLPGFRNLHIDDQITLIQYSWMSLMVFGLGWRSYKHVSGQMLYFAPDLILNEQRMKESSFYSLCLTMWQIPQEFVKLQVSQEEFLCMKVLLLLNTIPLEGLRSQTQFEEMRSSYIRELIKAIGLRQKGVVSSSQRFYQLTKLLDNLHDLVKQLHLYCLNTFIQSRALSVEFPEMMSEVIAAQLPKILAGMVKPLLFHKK
Chain of Thyrotropin-releasing hormone receptor (Homo sapiens) (P34981 whole entry, looked up): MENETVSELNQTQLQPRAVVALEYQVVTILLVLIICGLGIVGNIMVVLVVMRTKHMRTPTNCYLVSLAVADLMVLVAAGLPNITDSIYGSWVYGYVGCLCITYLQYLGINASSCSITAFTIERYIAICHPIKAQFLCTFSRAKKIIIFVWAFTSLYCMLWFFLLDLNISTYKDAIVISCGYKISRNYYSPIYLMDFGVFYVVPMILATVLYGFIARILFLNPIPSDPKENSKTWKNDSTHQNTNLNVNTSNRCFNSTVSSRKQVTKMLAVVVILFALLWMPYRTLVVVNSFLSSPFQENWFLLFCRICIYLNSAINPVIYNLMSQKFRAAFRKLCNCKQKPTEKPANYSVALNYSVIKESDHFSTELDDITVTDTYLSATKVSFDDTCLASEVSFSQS
Chain of Estrogen receptor beta (Homo sapiens) (Q92731 whole entry, looked up): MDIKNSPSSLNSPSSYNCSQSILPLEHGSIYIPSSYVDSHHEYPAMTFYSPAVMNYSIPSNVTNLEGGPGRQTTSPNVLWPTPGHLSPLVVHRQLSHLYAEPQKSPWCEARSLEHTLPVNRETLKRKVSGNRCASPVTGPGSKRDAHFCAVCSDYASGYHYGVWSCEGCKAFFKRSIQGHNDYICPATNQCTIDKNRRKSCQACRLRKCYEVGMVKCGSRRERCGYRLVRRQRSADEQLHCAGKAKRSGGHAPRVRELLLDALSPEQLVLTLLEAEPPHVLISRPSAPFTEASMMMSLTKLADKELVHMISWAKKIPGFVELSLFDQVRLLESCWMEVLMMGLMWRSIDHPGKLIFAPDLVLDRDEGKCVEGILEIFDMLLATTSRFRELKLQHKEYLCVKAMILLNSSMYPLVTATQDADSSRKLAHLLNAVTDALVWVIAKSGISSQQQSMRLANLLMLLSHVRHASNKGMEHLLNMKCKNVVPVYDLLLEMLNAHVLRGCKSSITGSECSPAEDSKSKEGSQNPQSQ

`CC1Cc2ccccc2N1NC(=O)c1ccc(Cl)c(S(N)(=O)=O)c1` (centres undefined): the result in [1], in assay [8], in [9], in assay [16] and in assay [17] was inactive. Besides, the Potency result in assay [2], in assay [3], in assay [4], in assay [5], in assay [6] and in [7] was “inactive” throughout. Further, the Potency entry in [10], in assay [11], in assay [12], in assay [13], in [14] and in assay [15] was “inactive” each time.
With `Nc1cc(-c2ccncc2)c[nH]c1=O`, the compound was classed as inactive in [1], in [8], in assay [16] and in assay [17]. Also, the Potency result in assay [2], in [3], in assay [4], in assay [5], in assay [18] and in assay [6] was “inactive” each time. The Potency entry in assay [7], in assay [10], in [11], in assay [12], in [13] and in assay [15] was “inactive” each time.
In the case of `C=C(C)C(=O)OCCCCCCCCCCCC`, the compound was classed as inactive in assay [1], in assay [8], in [9], in assay [16] and in assay [17]. Also, the Potency entry in assay [2], in assay [3], in [5], in [6], in assay [7] and in [10] was “inactive” throughout. Moreover, the Potency result in assay [11], in [12], in [13], in assay [14] and in assay [15] was “inactive” throughout.
As for `COC(=O)c1ccc(C(=O)OC)cc1`, the outcome in assay [1], in assay [8], in [9], in [16] and in assay [17] was inactive. For the same compound, the Potency in assay [2] was 982 nM (active) and inactive; in assay [5], 6.19 µM (active) and inactive; in assay [6], 19.6 µM (active) and inactive. Moreover, the Potency result in assay [3], in assay [7], in assay [10], in assay [14] and in assay [15] was “inactive” in each case.
As for `CC(C)(C)C1CCC(O)CC1` (centres undefined), the call in assay [1], in assay [8], in assay [9], in [16] and in assay [17] was inactive. Further, the Potency result in [2], in [3], in [4], in assay [5], in assay [6] and in [7] was “inactive” each time. Besides, the Potency entry in assay [10], in assay [11], in assay [12], in [13] and in assay [15] was “inactive” throughout.
Take `CCCCCC/C=C/CCCCCCCC(=O)O`: the result in assay [1], in assay [8], in assay [9], in [16] and in assay [17] was inactive. Also, the Potency entry in assay [2], in assay [3], in assay [4], in assay [5], in assay [6] and in assay [7] was “inactive” in each case. The Potency result in assay [10], in [11], in [12], in assay [13] and in [15] was “inactive” in each case.
Regarding `CN(C)c1ccc(C(=N)c2ccc(N(C)C)cc2)cc1`, the compound was called inactive in assay [1], in [8], in [9], in assay [16] and in [17]. For the same compound, the Potency was 2.4 µM (active) and 11.7 µM (active) in assay [2]; 30.3 µM (active) and 26.3 µM (active) in assay [4]; 30.3 µM (active) and 20.9 µM (active) in assay [10]. For the same compound, the Potency result in [3], in assay [6], in assay [7], in [11], in [13] and in assay [14] was “inactive” each time. For the same compound, in assay [15], the Potency entry is “inactive”.

Source of the values: PubChem BioAssay (Tox21).
